Screening data: PubChem, National Center for Advancing Translational Sciences (NCATS)
Most compounds without a hit are left out; they make up all but 2.6% or so of the library.
SmPrx2 inh: Schistosoma Mansoni Peroxiredoxins (Prx2); Schistosoma mansoni peroxiredoxin 2 (Prx2); S. mansoni Prx2 activity coupled to TGR/GSH (TGR is thioredoxin glutathione reductase), NADPH fluorescence loss, qHTS; Potency, µM; 65,000 tested, 0.07% active
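Enzyme mix: 100 uM NADPH, 25 nM TGR, 700 uM GSH, 50 nM Prx2 in 100 mM phosphate pH 7.4, 10 mM EDTA, 0.01% Tween-20. 15 min RT with compound; NADPH/GSH added, H2O2 starts reaction; NADPH fluorescence read 8 min.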
AmpC det inh: Promiscuous and Specific Inhibitors of AmpC Beta-Lactamase (assay with detergent); purified AmpC, nitrocefin hydrolysis with detergent; Potency, µM (top dose mostly 28.7 µM); 71,000 tested, 0.09% active; AID 584, 2007; active = well fitted curve in the direction sought with a large enough effect; inconclusive = small, poorly fitted or top-dose-only effect
Target sequence (P00811 whole entry, looked up): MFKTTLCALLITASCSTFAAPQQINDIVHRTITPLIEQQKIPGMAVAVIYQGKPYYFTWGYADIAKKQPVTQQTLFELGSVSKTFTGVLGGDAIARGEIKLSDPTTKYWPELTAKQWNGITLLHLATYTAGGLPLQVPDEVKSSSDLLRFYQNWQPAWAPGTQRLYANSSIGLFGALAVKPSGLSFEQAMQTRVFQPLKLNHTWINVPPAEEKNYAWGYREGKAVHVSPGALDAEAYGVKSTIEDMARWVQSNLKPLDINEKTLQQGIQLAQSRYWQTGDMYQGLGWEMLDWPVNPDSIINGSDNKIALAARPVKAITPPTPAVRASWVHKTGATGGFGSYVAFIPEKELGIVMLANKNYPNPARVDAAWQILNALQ
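E. coli AmpC (5.3 nM) in 20 mM phosphate pH 7.0 with 0.01% Triton X-100, preincubated 15 min RT with compound; nitrocefin (2 uL of 800 uM stock) hydrolysis followed by 480 nm absorbance every 20 s over 4 min.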
LT uptake inh: qHTS Assay for Anthrax Lethal Toxin Internalization. Potency, µM (top dose mostly 40 µM), actives largely listed as inhibitors. 70,000 tested, 0.67% active. Cells, anthrax lethal toxin internalization, FRET ratio (460/530); note: nearly all actives have a fitted effect of over 50% in size
AmpC inh no det: Promiscuous and Specific Inhibitors of AmpC Beta-Lactamase (assay without detergent); P00811; AmpC nitrocefin hydrolysis, absorbance 480 nm, no detergent; Potency, µM (doses to about 28.7 µM); 71,000 tested, 1.8% active
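AmpC, 20 mM phosphate pH 7.0; 15 min cpd preinc, RT; start with nitrocefin (800 uM stock); A480 kinetic read, 20 s intervals, 4 min. No-enzyme wells = negative control.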
Each line names hits and unclear results; the compound was inactive in the other large screens; [ ] = dose if it differs, or a comment. Unless noted, calls come from the whole dose curve.

CCCCC(c1nnnn1Cc1ccco1)N1CCN(c2nc3ccccc3s2)CC1 (stereo not given)	LT uptake inh 10µM
c1ccc(Cn2nnnc2C(c2ccccc2)N2CCN(c3nc4ccccc4s3)CC2)cc1 (stereo not given)	none
Nc1nc(N2CCCCC2)nc2ccccc12	LT uptake inh 20µM
CCCC/C(C)=C/[C@@H](NP(=O)(c1ccccc1)c1ccccc1)c1ccccc1	LT uptake inh 10µM (no result: SmPrx2 inh)
O[C@@H](C1=C/C(=C\c2ccncc2)c2ccccc21)c1ccncc1	none
CCC(=O)Oc1ccc2c(C)cc(=O)oc2c1C	SmPrx2 inh inconclusive, LT uptake inh inconclusive
Cc1ccc(C(=O)Nc2ccc(N3CCOCC3)cc2)cc1	none (no result: SmPrx2 inh)
Cc1cccc2cc(C#N)c(SCC(=O)N3CCC(C)CC3)nc12	none
O=C(Cn1ncc2c(=O)oc3ccccc3c21)NC1CC1	none
O=C(Nc1nnc(COc2ccccc2)s1)c1ccco1	none
COc1ccc(S(=O)(=O)n2nc(OC(=O)c3ccc(C)cc3)cc2N)cc1	AmpC inh no det 13µM
O=c1cc(-c2ccccc2)oc2cc(O)c(O)c(O)c12	LT uptake inh 1.26µM, AmpC inh no det 7.94µM
C[C@H](NC(=O)/C(C#N)=C/c1ccc(O)c(O)c1)c1ccccc1	LT uptake inh inconclusive
O=C(CN1CCC(n2nnc3cc(F)ccc32)CC1)NC1CC1	none
CC(C)(C)c1cc(O)c(C(C)(C)C)cc1O	LT uptake inh inconclusive
CCCCNC(=O)CS(=O)Cc1nc(-c2ccc(C)cc2)oc1C (stereo not given)	AmpC inh no det 3.98µM[single pt active]
CCOc1ccc(C2C(C#N)=C(N)SC(N)=C2C#N)cc1OCC	none
CCOC(=O)c1cc(-c2ccc(F)cc2)n(CC(=O)Nc2nccs2)c1C	LT uptake inh 10µM, AmpC inh no det 3.2µM[single pt active]
COc1cccc(Cn2c(C3CC3)nc3ccc(NC(=O)c4ccco4)cc3c2=O)c1	LT uptake inh 13µM
COc1ccc(S(=O)(=O)Cc2ccc(C(=O)NC(C)C)o2)cc1	none
COC(=O)c1ccccc1NC(=O)N1c2ccccc2CC1C (stereo not given)	LT uptake inh 15.8µM
COC(=O)c1ccc(OCC(O)CN2CCC(C)CC2)cc1 (stereo not given)	none
Cc1ccc(S(=O)(=O)C2(C(=O)Nc3nccs3)CC2)cc1	AmpC inh no det 4µM[single pt active]
COc1ccc(O)c(-c2cc(-c3cccc(Br)c3)n[nH]2)c1	LT uptake inh inconclusive (no result: SmPrx2 inh)
Cn1c(C(=O)NCc2cccs2)cc2c(=O)n(C)c3ccccc3c21	AmpC inh no det 3.98µM[single pt active]
Cc1ccc(-c2nc(CS(=O)CC(=O)NCCCN3CC(C)CC(C)C3)c(C)o2)cc1 (stereo not given)	AmpC inh no det 3.98µM[single pt active]
O=C(O)c1nc(-c2ccccc2)[nH]c1C(=O)O	none
FC(F)(F)c1ccccc1Cl	none (no result: SmPrx2 inh)
CN(C)C(=O)c1ccc(-c2ccc3ncnc(NC4CCNCC4)c3c2)cc1	none
CCOc1ccccc1NC(=O)CCC(=O)Nc1ccc2nc(N3CCN(C)CC3)cc(C)c2c1	LT uptake inh 12.6µM
Cn1c(C(=O)NCCN2CCc3ccccc3C2)cc2c(=O)n(C)c3ccccc3c21	LT uptake inh 7.9µM
CCOC(=O)N1CCC(Nc2c(NCCCN(C)Cc3ccccc3)c(=O)c2=O)CC1	AmpC inh no det 4µM[single pt active]
O=C(COC(=O)c1cccc(NC(=O)c2ccco2)c1)c1ccc(Br)cc1	LT uptake inh 12.6µM
N#CCSc1nc2scc(-c3cccs3)c2c(=O)n1CCc1ccccc1	AmpC inh no det 7.9µM
N[C@H](CCCC(=O)O)C(=O)O	none
O=c1[nH]c(SCc2ccccc2Cl)nc2c1cnn2-c1ccccc1	LT uptake inh inconclusive, AmpC inh no det 7.94µM
COCCOC(=O)c1[nH]c2c(c1C)C(=O)CC(c1cc(OC)ccc1OC)C2 (stereo not given)	none
Clc1ccc(-n2nnnc2Sc2ncnc3sccc23)cc1	SmPrx2 inh inconclusive, LT uptake inh 6.3µM
COc1cc(/C=C\C(=O)N2CCCCC2=O)cc(OC)c1OC	LT uptake inh inconclusive (no result: SmPrx2 inh)
